Screening results (PubChem BioAssay)
Compounds with a hit are over-represented: about 1% of the library has one in this group of screens.
TRb-SRC2 inh: TRbeta-SRC2 interaction inhibition | 280,000 tested, 0.065% active | TRbeta-SRC2 peptide binding, fluorescence polarization; receptor liganded with 1 µM T3 | P10828 | Potency, µM (top dose mostly 106 µM), inactives show at the highest dose activity change, negative = inhibition, usual class: inhibitors;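 further: potency means the concentration at half of the fitted maximal effect; plate controls were bound peptide for no effect and peptide without receptor for full effect; nearly all actives have a fitted effect of over 50% in size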
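Each compound concentration gave % activity, normalized to unbound and bound Texas Red SRC2 controls, from polarization read after 5 hr ambient incubation with T3-loaded human TRb LBD.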
TR SRC2 fluor cs: alters Texas Red total fluorescence, flagging assay interference; TRb/SRC2 Texas Red total fluorescence interference; 280,000 tested, 0.29% active; Potency, µM (titrated, usually from 106 µM), inactives show at the highest dose fluorescence change, negative = quenching; active means well fitted curve in either direction with a large enough effect; inconclusive means small, poorly fitted or top-dose-only effect; further: potency means the concentration at half of the fitted maximal effect; on the % scale 0 is the no-effect control and ±100 the full control effect
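Human TRb ligand-binding domain at 0.6 uM with 20 nM Texas Red SRC2 peptide in Tris buffer containing 1 uM T3 and 5% DMSO, incubated with compound 5 h at ambient temperature. Total fluorescence (555/632 nm) calculated as parallel + 2 × perpendicular.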
Coupling enz: counter-screen for Giardia aldolase inhibitors: coupling enzyme system; coupling enzyme system counterscreen, AmpLite Red fluorescence; activity change, negative = inhibition, % at 58.2 µM, hits read low; 290,000 tested, 0.67% active; AID 2472; in the data active means activity change below about -30%; further: on the % scale 0 is the no-effect control and ±100 the full control effect
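Activity here indicates interference with the coupling reaction, not aldolase inhibition. Compounds at 57.5 uM final met coupling enzymes for 10 min at RT; substrate and AmpLite Red detection followed, with a 525/598 nm fluorescence read after 20 min.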
TCR activator: T cell receptor activation. 330,000 tested, under 10 active. primary human leukocytes, anti-CD3, IL-2 HTRF, 48 h. Potency, µM (highest dose often 9.22 µM), for the others: at the highest dose activation of IL-2 secretion, usual class: activators; further: % of control where 0% means no effect
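Compounds are tested in HTS on primary human leukocytes co-incubated with a-CD3 beads for 48 hr. IL-2 output is measured by time-resolved FRET.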
TSHR antag: human thyrotropin receptor antagonism; P16473; TSHR-expressing cells, TSH-stimulated cAMP HTRF, 2 h; stronger effect = lower value; activity change, negative = inhibition, % at 11.5 µM; 330,000 tested, 0.2% active; AID 504810;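 active means activity change below a set negative limit, meaning inhibition stronger than a set level, cut at about -70% in these data; inconclusive means activity change between two set negative limits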; further: on the % scale 0 is the no-effect control and ±100 the full control effect
Target sequence (P16473 whole entry, looked up): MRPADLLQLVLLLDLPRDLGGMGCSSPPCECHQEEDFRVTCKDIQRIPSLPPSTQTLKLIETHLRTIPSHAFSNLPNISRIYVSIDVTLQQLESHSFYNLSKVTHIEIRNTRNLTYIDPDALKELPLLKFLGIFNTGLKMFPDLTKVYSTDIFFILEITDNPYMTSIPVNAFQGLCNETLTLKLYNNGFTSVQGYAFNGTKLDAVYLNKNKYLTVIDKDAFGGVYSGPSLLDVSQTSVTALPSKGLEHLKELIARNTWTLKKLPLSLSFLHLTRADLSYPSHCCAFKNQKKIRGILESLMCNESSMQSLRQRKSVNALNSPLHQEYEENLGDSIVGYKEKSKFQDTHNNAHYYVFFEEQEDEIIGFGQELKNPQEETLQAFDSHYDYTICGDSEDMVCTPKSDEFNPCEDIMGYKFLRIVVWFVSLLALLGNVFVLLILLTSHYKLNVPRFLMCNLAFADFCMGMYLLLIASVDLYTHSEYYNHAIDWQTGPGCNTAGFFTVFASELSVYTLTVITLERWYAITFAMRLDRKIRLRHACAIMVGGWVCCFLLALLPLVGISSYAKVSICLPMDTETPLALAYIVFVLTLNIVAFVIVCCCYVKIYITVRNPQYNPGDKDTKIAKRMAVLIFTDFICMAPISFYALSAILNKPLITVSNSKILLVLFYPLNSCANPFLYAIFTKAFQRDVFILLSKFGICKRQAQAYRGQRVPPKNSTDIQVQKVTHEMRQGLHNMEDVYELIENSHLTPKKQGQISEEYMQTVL
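TSHR-expressing cells were treated with compounds, then stimulated with TSH at EC80 (4nM final) for 2 hours at 37 deg C. Cellular cAMP was measured by HTRF competition between lysate cAMP and cAMP-d2 for a cryptate-labelled anti-cAMP antibody.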
NPSR antag: blocks cAMP signaling of the human neuropeptide S receptor. Q6W5P4. CHO-NPSR cells, cAMP TR-FRET, antagonist mode. Potency, µM (doses to about 38.3 µM), without a hit: at the top dose activity change, negative = inhibition, most hits filed as inhibitors. 220,000 tested, 1% active. AID 1461; further: potency means the concentration at half of the fitted maximal effect; on the % scale 0 is the no-effect control and ±100 the full control effect; nearly all actives have a fitted effect of over 50% in size
* = called active by the depositor; ! = not active in a repeat; [ ] = another dose, or the depositor's remark. Unless noted, the call rests on the fitted dose curve; in most records, active means well fitted curve in the direction sought with a large enough effect; inconclusive means small, poorly fitted or top-dose-only effect, or another doubt; inactive means no such curve, though single readings can be large; an effect the other way counts as inactive or inconclusive.

For O=C1C(O)=C(O)C(=O)c2ccccc21 the results were TCR activator -2%.
For COc1ccc2nc(N3CCCCC3)c(C#N)cc2c1 the results were TRb-SRC2 inh -2%, TR SRC2 fluor cs -3%, Coupling enz -33*, TCR activator 15%, TSHR antag -9 and NPSR antag 22%[46.1 µM].
`CCOC(=O)c1c(-c2ccc(Cl)cc2)csc1NC(=O)CNCc1ccco1` gave TRb-SRC2 inh 0%, TR SRC2 fluor cs -1%, Coupling enz -6, TCR activator -1%, TSHR antag 2 and NPSR antag 10µM*.
Screening O=[N+]([O-])/C=C/c1cn(Cc2ccccc2)c2ccccc12 returned TRb-SRC2 inh -21%, TR SRC2 fluor cs 3%, Coupling enz -2, TCR activator 5%, TSHR antag 27 and NPSR antag 10µM*.
For CCOC(=O)N1CCN(C(=O)c2ccc3c(c2)N(Cc2ccccc2F)C(=O)c2ccccc2S3=O)CC1 (configuration not stated) the results were TRb-SRC2 inh 1% and TR SRC2 fluor cs -3%.
`CC1(C)C(C=C(Cl)Cl)[C@H]1C(=O)OCc1cccc(Oc2ccccc2)c1` (some centres not stated) gave TRb-SRC2 inh 7%[201 µM] and TR SRC2 fluor cs 0%[201 µM].
Screening Cc1ccccc1NC(=O)c1cc2ccccn2n1 returned TRb-SRC2 inh -5%, TR SRC2 fluor cs -1%, Coupling enz 1, TCR activator -1%, TSHR antag -84* and NPSR antag 11%.
`COc1ccc(C(c2nnnn2Cc2ccccc2)N2CCN(c3ccccc3)CC2)cc1` (configuration not stated) gave TRb-SRC2 inh -8%, TR SRC2 fluor cs -3%, Coupling enz 1, TCR activator 1%, TSHR antag -11 and NPSR antag inconclusive.
For CCCCC/C=C\C/C=C\CCCCCCCC(=O)OC the results were TRb-SRC2 inh 5%[201 µM] and TR SRC2 fluor cs 3%[201 µM].
Cc1ccc(C)c(N2CCN(C(=O)CS(=O)(=O)c3cccc4nsnc34)CC2)c1 was read as TRb-SRC2 inh -29% and TR SRC2 fluor cs 0.035µM*[quencher].
For CC1(OC(=O)C2CCCC2)C(=O)C=C2C=C(c3ccsc3)N(C3CCCC3)C=C2C1=O (configuration not stated) the results were TRb-SRC2 inh -1%[11.2 µM], TR SRC2 fluor cs -4%[11.2 µM], Coupling enz -32*!, TCR activator 1%, TSHR antag -6 and NPSR antag -8%.
For O=C(NC1=C(Nc2ccc(F)cc2)C(=O)c2ccccc2C1=O)c1ccc(Cl)cc1 the results were TRb-SRC2 inh -2%, TR SRC2 fluor cs -1%, Coupling enz -42*, TCR activator 0%[46.1 µM], TSHR antag 12 and NPSR antag -4%.
For Cc1ccccc1/C=C/c1cc[n+](C)cc1 the results were TRb-SRC2 inh -7%, TR SRC2 fluor cs 0%, Coupling enz -2, TCR activator 1%, TSHR antag 4 and NPSR antag -13%.
For CCN(CC)CCCN1C=C2C(=O)C(C)(OC(=O)CCC(=O)OC)C(=O)C=C2C=C1C1CC1 (configuration not stated) the results were TRb-SRC2 inh 9%[11.2 µM], TR SRC2 fluor cs -3%[11.2 µM], Coupling enz -39* and TCR activator -12%.
`NC(=O)c1cc(S(=O)(=O)NCc2ccc(F)cc2)cs1` gave Coupling enz -2, TCR activator 9% and TSHR antag -132*.
Screening COc1ccc(CCNC(=O)c2ccc3c(c2)N(Cc2c(F)cccc2Cl)C(=O)CS3)cc1OC returned TRb-SRC2 inh 0% and TR SRC2 fluor cs -1%.
CCOC(=O)c1c(C)oc2nc(C)nc(NCCCN3CCN(c4cccc(C)c4)C(C)C3)c12 (configuration not stated) was read as TRb-SRC2 inh -10% and TR SRC2 fluor cs 45µM*[quencher].
Screening CCN(C(=O)c1cn(CC)c(=O)c2cc(OC)c(OC)cc12)c1ccc(C)c(C)c1 returned TRb-SRC2 inh -2% and TR SRC2 fluor cs -1%.
`COC(=O)c1cc2sc(Cl)cc2n1Cc1nc(-c2ccccc2F)oc1C` gave TRb-SRC2 inh -15% and TR SRC2 fluor cs 25µM*[quencher].
`CC(CC(C)(C)C)CP(=O)(O)CC(C)CC(C)(C)C` (configuration not stated) gave TRb-SRC2 inh -9%, TR SRC2 fluor cs 1% and Coupling enz 9.
For O=C(CN1CCc2ccccc21)NC(=O)NC1CCCCC1 the results were TRb-SRC2 inh 2%, TR SRC2 fluor cs -4%, Coupling enz -1, TCR activator 1%, TSHR antag 4 and NPSR antag -6%.
`CCN(C(=O)CN1C(=O)COc2ccc(S(=O)(=O)N3CCOCC3)cc21)c1ccc(OC)cc1` gave TRb-SRC2 inh -10%, TR SRC2 fluor cs -2%, Coupling enz 6, TCR activator 5% and TSHR antag -140*.
`CSc1cccc(NC(=O)C2CCN(S(=O)(=O)c3ccc4c(c3)CCCN4C(=O)C3CCC3)CC2)c1` gave TRb-SRC2 inh 3% and TR SRC2 fluor cs -9%.
For CCCCN(CC)C(=O)c1cc2c(=O)n3ccccc3nc2n1C the results were TRb-SRC2 inh -3% and TR SRC2 fluor cs -22%.
`O=C(NCc1ccco1)c1ccc2nc3sc4c(c3c(=O)n2c1)CCCC4` gave TRb-SRC2 inh -6%, TR SRC2 fluor cs -4%, Coupling enz -2, TSHR antag 11 and NPSR antag 10µM*.
For CCCCOC(=O)NS(=O)(=O)c1sc(CC(C)C)cc1-c1ccc(Cn2c(CC)nc3c(C)cc(C)nc32)cc1 the results were TRb-SRC2 inh 3%, TR SRC2 fluor cs -1%, TSHR antag -23 and NPSR antag 13µM*.
Screening C[Si]1(C)O[Si](C)(C)O[Si](C)(C)O[Si](C)(C)O1 returned TRb-SRC2 inh 6%[201 µM] and TR SRC2 fluor cs 5%[201 µM].
`c1ccc(C2=Nn3c(Cn4nnc5ccccc54)nnc3SC2)cc1` gave TRb-SRC2 inh 1%, TR SRC2 fluor cs -2%, Coupling enz -14, TCR activator -6%, TSHR antag -7 and NPSR antag 11%.
